Measurements from PubChem BioAssay AID504594 (Broad Institute, 2011).
Fewer than 10 of roughly 2,000 compounds were called active. These entries were drawn from the full list. Unmarked numbers belong to inactive results.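 Rule for the calls: active = growth inhibition of at least 75% in every replicate, which also brings the mean inhibition to 75% or more; inconclusive = mean inhibition 75% or more but some replicate under 75%; inactive = the rest.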

Test: growth inhibition of PfHsp90-dependent yeast, primary screen, antimalarial PfHsp90 inhibitor project, S. cerevisiae, BacTiter-Glo luminescence (AID 504594);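 note: 0% = DMSO neutral control wells and 100% = 20 µM radicicol control wells; higher value means stronger growth inhibition because the sign is flipped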
Settings: S. cerevisiae expressing PfHsp90, BacTiter-Glo growth, 48 h; at 9.4 µM; active compounds read high
In the case of `Cc1ccc2ncnc(NCCCCCC(=O)O)c2c1`, the growth inhibition is reported as 4.2%.
In the case of `COc1cccc(N2CC34C=CC(O3)C(C(=O)O)C4C2=O)c1` (stereo not given), the growth inhibition is reported as -1.36%.
In the case of `Cc1c2c(nc3c(C)cccc13)OC(C)C2` (stereo not given), the growth inhibition is reported as 8.19%.
With `C[N+]1(C2CCC3CCCC2C3O)CCCCC1` (stereo not given) the growth inhibition was -8.1%.
`Cc1[nH]c2ccccc2c1C(=O)C(=O)NCc1ccco1` showed a growth inhibition of 5.84%.
In the case of `O=C(O)c1ccccc1OCCOc1ccccc1`, the growth inhibition is reported as 3.6%.
For `COc1cccc(C2CC(=O)C3=C(C2)Nc2ccccc2N(C(=O)CCC(=O)O)C3c2ccc(F)cc2)c1` (stereo not given), the growth inhibition was 3.39%.
With `Cc1ccc(C2=NOC(=O)/C2=C\C=C\c2ccccc2)cc1` the growth inhibition was 14.3%.
In the case of `COc1ccc(-c2[nH]ncc2C=O)cc1OC`, the growth inhibition is reported as 7.91%.
For `Cc1ccc2nc(N=C(N)N)nc(C)c2c1`, the growth inhibition was -4.91%.
For `CCC(C)n1ncn(-c2ccc(N3CCN(c4ccc(OCC5COC(Cn6cncn6)(c6ccc(Cl)cc6Cl)O5)cc4)CC3)cc2)c1=O` (stereo not given), the growth inhibition was -1.74%.
`CCOc1ccc(C(=O)C(C)=O)c(OCC)c1` showed a growth inhibition of 10.5%.
`CCc1ccc(CN(C)Cc2nc(Cc3ccccc3)no2)nc1` gave a growth inhibition of -0.638%.
`CC(C)c1ccc2[nH]c3c(c2c1)CCCC3=O` showed a growth inhibition of 0.593%.
With `COc1ccccc1C1(CC(=O)N2CCCCC2)CCOC(C(C)C)C1` (stereo not given) the growth inhibition was 14.4%.
Work on `O=C1C(=O)N2C(=C1C(=O)N1CCCCCC1)c1ccccc1CC21CCCC1` yielded a growth inhibition of -4.5%.
Work on `O=c1c2ccccc2nc2n1CCCN2` yielded a growth inhibition of 6.84%.
Molecule `CC(C)(C)C(=O)NCCCNc1ccc([N+](=O)[O-])cc1` has a growth inhibition of 4.14%.
Molecule `O=C(NCc1ccco1)/C(=C\C=C\c1ccccc1)NC(=O)c1ccccc1Br` has a growth inhibition of -0.463%.
Work on `Nc1cccc2c1nnn2C1OC(CO)C(O)C(O)C1O` (stereo not given) yielded a growth inhibition of -0.754%.
`O=C(CC(NC(=O)OCc1ccccc1)C(=O)O)OCc1ccccc1` (stereo not given) showed a growth inhibition of 0.482%.
For `CC(=O)N1CCN(c2ccc(OC[C@H]3CO[C@](Cn4ccnc4)(c4ccc(Cl)cc4Cl)O3)cc2)CC1`, the growth inhibition was 94.4% (active).
`O=C(NCCc1cccc(F)c1)[C@@H]1CSC2c3ccccc3C(=O)N21` (stereo not given in full) showed a growth inhibition of 3.04%.
For `COc1ccc(C=NCC2COc3ccccc3O2)cc1OC` (stereo not given), the growth inhibition was 13.6%.
Work on `CC(=O)c1ccc(CCCCCCCCCC(=O)O)s1` yielded a growth inhibition of -16.6%.
In the case of `Fc1cccc(Cc2noc(CN3CCN(c4cnccn4)CC3)n2)c1`, the growth inhibition is reported as -2%.
For `COc1ccc2cc(C(=O)Nc3ccc(S(N)(=O)=O)cc3)sc(=O)c2c1OC`, the growth inhibition was 5.36%.
`O=c1cc(-c2ccccc2)oc2cc(OCc3ccccc3)cc(O)c12` showed a growth inhibition of 2.87%.
`CCOC(=O)NN1C(=O)c2ccccc2NC1c1ccc(OC)c(OC)c1` (stereo not given) showed a growth inhibition of -6.91%.
Molecule `Cc1ccc(C2CC(c3cccs3)=NN2C(=O)c2ccco2)o1` (stereo not given) has a growth inhibition of 6.03%.
For `CC(C)(C)NCC(O)COc1ccccc1C(=O)CCc1ccccc1` (stereo not given), the growth inhibition was -4.71%.
`COc1ccccc1C(=O)N=C1NC(=O)CC2C(=O)NCCN12` (stereo not given) gave a growth inhibition of 2.95%.
`O=C(c1ccc(Cl)cc1)C1CCCN(Cc2ccc(Oc3ncccn3)cc2)C1` (stereo not given) gave a growth inhibition of -7.65%.
In the case of `CCn1c(SCC(=O)c2ccccc2)nc2ccccc2c1=O`, the growth inhibition is reported as -10.3%.
Work on `CC1(C)Cc2nc3sc4c(=O)n(CC(N)=O)cnc4c3cc2CO1` yielded a growth inhibition of -2.88%.
For `CC(C)N(C(=O)Cc1ccccc1[N+](=O)[O-])C(C)C`, the growth inhibition was 4.35%.
In the case of `CC12CC(c3ccccc3O1)C(C(=O)N1CCOCC1)C(=O)N2` (stereo not given), the growth inhibition is reported as -11.3%.
For `Cc1cccc2c1CC(C)(C)N/C2=C\C(N)=O`, the growth inhibition was 1.18%.
For `CC(C)CN1CCN(Cc2ccc3ncccc3c2)CC1CCO` (stereo not given), the growth inhibition was -15.2%.
Work on `COc1ccc(C(=O)O)cc1F` yielded a growth inhibition of -4.03%.
In the case of `Cc1ccc2[nH]c3c(c2c1)CN(C(=O)CN1CCSCC1)CC3`, the growth inhibition is reported as -8.61%.
In the case of `CC(=O)N1CCN(c2ccc(NC(=O)/C=C/c3ccccc3)cc2)CC1`, the growth inhibition is reported as 10.6%.
For `CCOC(=O)N1c2ccccc2C=CC1OCC` (stereo not given), the growth inhibition was -5.21%.
Molecule `C#CCOc1ccc2c(C)cc(=O)oc2c1` has a growth inhibition of -0.459%.
For `CC(C)CCc1noc(CN2CCC(CCN3CCCC3=O)CC2)n1`, the growth inhibition was 4.25%.
Work on `COc1cc(CNc2ccc(C)c(C)c2)cc(OC)c1OC` yielded a growth inhibition of 13.4%.
`COC(=O)c1cc(OC)c(OC)cc1NC(=O)CN1C(=O)c2ccccc2C1=O` gave a growth inhibition of -14.3%.
`CC(=O)NC(NC(=S)N1CCCCCC1)C(Cl)(Cl)Cl` (stereo not given) gave a growth inhibition of -2.52%.
For `NS(=O)(=O)c1ccc(CCNC(=O)C2CCCN2C(=O)OCc2ccccc2)cc1` (stereo not given), the growth inhibition was -1.5%.
`CCOC(=O)C1=C(N)Oc2c(oc(CO)cc2=O)C1c1ccc(F)c(F)c1` (stereo not given) gave a growth inhibition of -16.3%.
For `CC1(c2ccccc2)CC(C)(C)N2C(=O)C(=O)c3cccc1c32` (stereo not given), the growth inhibition was -3.23%.
With `CC(=O)O[C@H]1C(=O)[C@@]2(C)[C@H]([C@H](OC(=O)c3ccccc3)[C@]3(O)C[C@H](OC(=O)[C@H](O)C(NC(=O)c4ccccc4)c4ccccc4)C(C)=C1C3(C)C)[C@]1(OC(C)=O)CO[C@@H]1C[C@@H]2O` (stereo not given in full) the growth inhibition was 4.3%.
Molecule `CC(=O)Oc1ccc(C2OC(=O)c3ccccc3N2C(C)=O)cc1` (stereo not given) has a growth inhibition of -6.47%.
In the case of `COC(=O)[C@@H](N)CS`, the growth inhibition is reported as -1.65%.
With `CC1(C)NC(C(=O)O)Cc2c1[nH]c1ccccc21` (stereo not given) the growth inhibition was 7.2%.
